Compound activity deposited in PubChem by several laboratories.
p97 inhibitor – human p97 ATPase inhibition | AID 1481 | inhibition, % at 8 µM | hit rate 0.42% among 220,000 | P55072 | recombinant p97 ATPase, Kinase-Glo ATP luminescence, 3 h; in the data active means inhibition above about 15%
HCT116 PTEN-null – growth suppressors of cells with PTEN tumor suppressor deletion | HCT116 PTEN-null viability, CellTiter-Glo, 60 h; active compounds read low | viability, % at 10 µM | hit rate 1.2% among 140,000 | AID 827;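 active means viability at or below a set limit, 4 SD under the median of all tested compounds, cut at about 3.7% in these data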;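 further: PTEN knockout HCT116 line with beta catenin targeted HCT116 as companion control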
ROMK primary – human ROMK K+ channel modulation, primary screen. P48048. Tet-inducible ROMK, thallium flux fluorescence; actives lie on both sides. B-score at 10 µM. hit rate 2% among 130,000. AID 1918;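 active means signal ratio slope over the read window, or its plate-corrected B-score, at least 3 SD from the plate mean, either direction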;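 further: B-score of the F/F0 ratio slope over 7 to 12 s after thallium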
Target sequence (P48048 whole entry, looked up): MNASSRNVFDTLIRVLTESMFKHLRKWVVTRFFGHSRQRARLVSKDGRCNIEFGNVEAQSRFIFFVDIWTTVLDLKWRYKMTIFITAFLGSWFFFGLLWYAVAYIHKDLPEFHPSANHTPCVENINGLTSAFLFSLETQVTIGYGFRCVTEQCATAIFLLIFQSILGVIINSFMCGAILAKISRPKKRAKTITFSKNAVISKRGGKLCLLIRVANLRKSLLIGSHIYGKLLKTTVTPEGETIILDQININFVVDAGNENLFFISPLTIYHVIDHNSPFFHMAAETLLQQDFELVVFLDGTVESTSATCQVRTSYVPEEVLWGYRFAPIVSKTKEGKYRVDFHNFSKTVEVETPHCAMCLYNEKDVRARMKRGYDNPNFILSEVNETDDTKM
L major viab – Leishmania major promastigote growth inhibition | Leishmania major promastigotes, resazurin fluorescence viability | inhibition, % at 10 µM | hit rate 9% among 200,000; in the data active means inhibition above about 50%;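 further: promastigotes grown with compound for 44 hours at 28 °C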
HCT116 bCat-KO – beta-catenin-lacking colon tumor cell growth suppression; AID 818; hit rate 1.5% among 140,000; HCT116 beta-catenin knockout viability, CellTiter-Glo, 60 h; active compounds read low; viability, % at 10 µM;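 active means viability at or under a set limit, the compound median less 4 SD, cut at about 6% in these data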
INS promoter inh – TRM-6 insulin promoter activity inhibition; inhibition, % at 2 µM; AID 1273; TRM-6 cells (human fetal islet line), insulin promoter-eGFP reporter, imaging; reporter expression induced with tamoxifen; hit rate 0.9% among 130,000;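 active means inhibition above the mean plus 3 SD, with well images judged a real hit on visual review, cut at about 60% in these data, passing the limit was not always enough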
Hits are given with their value; . = inactive; / = no result shown. Sampled rows, rich in hits. Any-hit rate of the full collection: about 10%.

SMILES	p97 inhibitor	HCT116 PTEN-null	ROMK primary	L major viab	HCT116 bCat-KO	INS promoter inh
COc1ccc(-n2nc([N+](=O)[O-])c(=NCCc3cccc(C)c3)n2O)cc1	.	/	.	81	/	.
Cc1ccc(NCc2nc3ccccc3n2C)cc1	.	.	/	.	.	.
Nc1[nH]n2c(=O)cc(-c3ccccc3)nc2c1N=Nc1ccccc1	.	.	.	98	3.7	/
CCN(CC)C(=O)CCCc1c[nH]c2ccccc12	.	/	.	.	/	/
COc1ccc2[nH]c(C(=O)N(C)c3ccc(F)cc3F)cc2c1	.	/	/	/	/	/
c1cc2c(cc1CN1CCOCC1)OCO2	.	.	.	.	.	.
CCN(Cc1ccccc1)C(=O)C1CCN(Cc2ccc(SC)cc2)CC1	.	/	/	87.6	/	.
COc1ccc(CCNc2nc(N3CCCCC3)nc(N3CCCCC3)n2)cc1OC	.	.	/	95	.	.
O=C(CSc1cccc[n+]1[O-])Nc1c(Br)cc([N+](=O)[O-])cc1Br	.	/	.	.	/	/
COc1ccc(N=Nc2nc(-c3ccccc3)c(-c3ccccc3)[nH]2)cc1	.	.	/	87	.	.
CC1CC(C)(C)NC(=S)N1CCCC(=O)Nc1ccc(F)c(F)c1 (stereo unspecified)	.	/	.	.	/	/
COc1cc(CN2CCC(C(=O)N3CCN(c4ccccc4F)CC3)CC2)cc(OC)c1OC	.	.	.	83.1	.	.
CC1=NN(c2ccccc2)C(=O)/C1=C\c1cc(C)n(-c2ccccc2)c1C	.	.	/	.	.	/
O=C(NCCN1CCCCCC1)c1ccc(CS(=O)(=O)c2ccc(Br)cc2)o1	.	.	/	.	.	/
O=[N+]([O-])c1cc(S(=O)(=O)C(F)(F)F)ccc1Sc1nc2ccccc2s1	.	1.5	/	101	1.6	.
O=C(c1ccco1)N1CCCN(Cc2nc(-c3cccs3)no2)CC1	.	/	.	86	/	/
O=C(CCn1cccc1)NCc1ccccc1	.	.	.	.	.	.
Cc1onc(-c2ccccc2)c1C(=O)Nc1ccc(S(=O)(=O)NC(C)(C)C)cc1	.	/	.	.	/	/
CC1(C)COC(/C=C/c2cccc([N+](=O)[O-])c2)=N1	.	/	/	98	/	.
O=C(NCCc1ccccc1)C(=O)NCC1OCCN1S(=O)(=O)c1ccc(Cl)cc1 (stereo unspecified)	.	/	.	/	/	/
O=C(N/N=C/c1cccc([N+](=O)[O-])c1)c1cc2ccccc2o1	.	2.2	/	.	3.8	/
CCC(=O)Nc1ccc2nc(C3CC3)n(Cc3ccc(C(C)(C)C)cc3)c(=O)c2c1	.	/	/	/	/	/
CC(C)=CCN1CCN(C/C(Cl)=C/c2ccccc2)CC1CCO (stereo unspecified)	.	/	/	/	/	/
CN(C)S(=O)(=O)N1CCN(CC(O)COc2ccc(C(=O)c3ccccc3)cc2)CC1 (stereo unspecified)	.	.	/	93	.	.
CCCN(CCC)CC(O)CN(c1cc([N+](=O)[O-])ccc1OC)S(=O)(=O)c1ccccc1 (stereo unspecified)	.	.	.	63	.	.
SMILES	p97 inhibitor	HCT116 PTEN-null	ROMK primary	L major viab	HCT116 bCat-KO	INS promoter inh
CCN=C1SC(CC(=O)NCc2ccccc2)C(=O)N1CC (stereo unspecified)	.	/	.	.	/	/
CCCCN(CC)CCCNC(=S)Nc1ccc2nc3n(c(=O)c2c1)CCCCC3	.	.	.	.	.	.
COc1ccc(NS(=O)(=O)c2cc(NC(=O)c3cccs3)ccc2N2CCCC2)cc1	.	.	.	.	.	.
C=CCc1c(NCCO)nc(C)[nH]c1=O	.	/	.	.	/	.
Cc1ccc(Cn2c(N)c(S(=O)(=O)c3cccs3)c3nc4ccccc4nc32)cc1	.	.	/	.	.	.
Cc1ccc(C)c(N2CCN(CC3CC=CCC3)CC2)c1 (stereo unspecified)	.	.	.	87	.	.
COc1ccc2[nH]c(C)c(C(=O)CN3CCN(C/C=C/c4ccccc4)CC3)c2c1	.	.	/	62	.	.
CCOC(=O)CC(NS(=O)(=O)Cc1ccccc1)c1ccc(C)cc1 (stereo unspecified)	.	.	.	59	.	.
CC/C(C)=N/Nc1cccc([N+](=O)[O-])c1	.	.	/	96	.	/
COc1cc(C(=O)Nc2ccc(Cl)c(C(F)(F)F)c2)cc(OC)c1OC	.	.	.	80	.	.
CCC(C)c1ccc2oc(-c3ccc(NC(=O)Cn4cnc5c(=O)n(C)c(=O)n(C)c54)cc3)nc2c1 (stereo unspecified)	.	1.5	/	.	1.6	.
O=c1c2c([nH]c3ccccc13)CCCC2	.	.	/	54.9	.	.
Clc1cccc(-c2nnc(-c3ccccc3)o2)c1	.	.	/	.	2.4	.
CN(C)c1ccc(N=c2sc3ccccc3n2C)cc1	.	.	.	98	.	.
CCCCN1C(=O)Nc2ccccc2S1=O (stereo unspecified)	.	.	.	.	.	.
N#C/C(=C/c1ccc(-c2ccc(Br)cc2)o1)C(=O)NC1CCCCC1	.	.	.	81	.	.
COc1ccc(C(c2nnnn2Cc2ccccc2)N2CCN(c3nc4ccccc4s3)CC2)cc1OC (stereo unspecified)	.	.	.	100	.	.
CC1CCCN(CCOCCSc2ccccc2)C1 (stereo unspecified)	.	.	/	98	.	.
Cc1nc2ccc(NC(=O)c3ccc(Cl)c(S(=O)(=O)N(C)c4ccccc4)c3)cc2s1	.	.	.	100.1	.	.
COc1ccc(NS(=O)(=O)c2cccc(NC(=O)C34CCC(CC3)C4)c2)cc1	.	.	.	.	.	.
CC/C(=N/Nc1ccc(Cl)cc1)c1cnnc(SC)n1	.	.	.	54	.	.
O=C(CCl)N=c1sccn1Cc1ccc(Cl)cc1Cl	.	/	/	85.6	/	.
COc1ccc(C2C([N+](=O)[O-])=C(C)N(C)C(=O)N2C)cc1OC (stereo unspecified)	.	/	.	.	/	.
COc1ccccc1N1CCN(CC(O)COc2ccc3c(c2)OCO3)CC1 (stereo unspecified)	.	/	.	.	/	.
COC(=O)c1sccc1NC(=S)N1CCN(C)CC1	.	/	.	.	/	.
SMILES	p97 inhibitor	HCT116 PTEN-null	ROMK primary	L major viab	HCT116 bCat-KO	INS promoter inh
N#CCC(=O)N/N=C/c1ccc(OCC(=O)Nc2ccc(F)cc2)cc1	.	/	.	.	/	/
CC1CCCC2(C1)NC(=S)N(c1ccccc1)N2 (stereo unspecified)	.	.	/	83.6	.	.
Cc1nn(-c2ccccc2)c(Cl)c1C(=O)Nc1nnc(C2CCCC2)s1	.	.	/	.	.	/
CCN(CC)CCNC(=O)CCn1c(=S)[nH]c2cc3c(cc2c1=O)OCO3	.	.	/	.	.	.
O=C(N/N=C/c1cccc([N+](=O)[O-])c1)c1cc(-c2ccccc2)nc2ccccc12	.	.	.	.	.	.
Nc1c(CO)nnn1-c1ccccc1	.	.	.	.	.	.
COc1cccc(C(=O)N2CCOCC2)c1	.	/	.	.	/	65
Cc1ccccc1N1C(=O)CC(N(O)c2ccccc2)C1=O (stereo unspecified)	.	.	.	.	.	.
